# The panel holds about 79,000 compounds, 15% with a hit somewhere; the sample as a whole holds those more often. A number with no mark means an inactive call. Cut-off read from the data, not from the text of the source: active = growth inhibition above about 70%; inactive = the rest.
# Experiment: NCI Yeast Anticancer Drug Screen. Data for the sgs1 mgt1 strain (AID 161);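 note: 0% = growth of cultures given vehicle only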
# Details: S. cerevisiae sgs1 mgt1 strain, at 50.0 µM, hits give high values
# Description: Growth inhibition of yeast strains with defined genetic alterations is measured as a screen for potential anti-cancer activity. Selected strains with alterations in DNA damage repair or cell cycle control were exposed to compounds and growth inhibition was measured relative to vehicle treated controls. The strain used in this assay is sgs1 mgt1
row,SMILES,growth inhibition
1,O=C(NC(COC(=O)c1ccccc1)COC(=O)c1ccccc1)c1ccccc1,12.8%
2,COc1ccccc1NC(=O)CC(C)=O,7.8%
3,CC1(C)C2CC3OC3(C)C1C2 (stereo not given),12.4%
4,N#Cc1nc(CCCCCN2C(=O)c3ccccc3C2=O)oc1N,-23.1%
5,O=C(/C=C/c1ccccc1)c1cccc([N+](=O)[O-])c1,21.4%
6,CCC1C(OC)=CC(CC)(CO)C=C1OC (stereo not given),6.15%
7,Cc1nc(-n2nc(-c3ccccc3)cc2-c2ccccc2)sc1C(/C=C/c1ccc([N+](=O)[O-])cc1)=N/NC(N)=S,12.7%
8,COc1ccc(C(=O)C[C@H]2CCC[C@@H](CC(=O)c3ccc(OC)cc3)N2C)cc1,5.05%
9,CCOC(=O)c1cnc2c(ccc3ncccc32)c1Cl,15.8%
10,Cc1cc(Cl)c(=O)n(-c2ccccc2)n1,-9.95%
11,COc1ccc(OC)c(C(=O)C=C(C(F)(F)F)C(F)(F)F)c1,-3.8%
12,O=C(OCCO)c1ccc(O)c(O)c1,3.1%
13,CC12CCC(=O)N1[C@@H](c1ccccc1)[C@@H](c1ccccc1)O2 (stereo not given in full),-0.85%
14,Nc1cc([N+](=O)[O-])cc(S(=O)(=O)O)c1O,-14.2%
15,NC(=O)C1C2C=CC(O2)C1C(=O)O (stereo not given),-10.3%
16,OC1CCC2=C(C1)C1CCC2C1 (stereo not given),-11.8%
17,Cn1c(=O)c2c(nc(Cc3ccccc3)n2CC(=O)O)n(C)c1=O,-30.8%
18,CN(C)S(=O)(=O)Cc1ccccc1,-6.65%
19,O/N=C/C(=Nc1cccc2ccccc12)NO,-12.1%
20,O=P(O)(O)Oc1ccc(NCCO)cc1,3.3%

row,SMILES,growth inhibition
1,CCCCn1c(-c2ccccc2)cs/c1=N\NC(=O)Cn1c(C)nc2ccccc21,-8.4%
2,Cc1ccccc1C(=O)NCc1ccccc1,0.6%
3,CC(C)([NH-])C[NH-].[Cl][Pt+2][Cl],-24.5%
4,O=C(NNc1ccccc1)c1ccc(Cl)cc1Cl,50%
5,CCCCCCCCCCCCCCCCCCc1c(C)cc(C)cc1C,3.7%
6,O=C1C2Cc3ccccc3CN2C(=O)N1CCN1CCCC1 (stereo not given),-12.1%
7,CC1=C2N3C[C@@H](n4c(=O)n(C)c(=O)n43)C23CCC1n1c(=O)n(C)c(=O)n13,17.9%
8,O=C(O)CC1CC2CC(=O)C1C2 (stereo not given),-14.7%
9,CSc1nc(SC)c(Cl)c(C(Cl)Cl)n1,68.8%
10,Cc1ccccc1-n1c(=O)sc2c(=O)n(-c3ccccc3)c(=S)[nH]c21,6.9%
11,Cc1cc2oc(=O)cc(C(=O)O)c2c(=O)o1,-13.2%
12,CCN(CC)C(=O)c1ccccc1,-10.3%
13,Cc1ccc(N=C(N)NC#N)cc1,-27.1%
14,COC(=O)c1cc2c(cc1CC(Cc1ccc3c(c1)CCCC3)C(=O)OC)CCCC2 (stereo not given),-15.2%
15,Clc1cccc(-c2nc3cccc4c3n2Cc2ncccc2-4)c1,-42.5%
16,CCCCCCCCCCCCCCCCCCN=C=O,-17.8%
17,CC(=O)OCC1OC(n2c(=S)n(-c3ccc([N+](=O)[O-])cc3)c(=O)c3ccccc32)C(OC(C)=O)C(OC(C)=O)C1OC(C)=O (stereo not given),-9.55%
18,CCCCC(=O)NC1=CC(=O)c2ccccc2C1=O,47.1%
19,CCN(CC)P1(=O)C=C(C)C2C1C1C=C(C)C2P1(=O)N(CC)CC (stereo not given),-5.25%
20,c1ccc(C[P+]2(c3ccccc3)c3ccccc3-c3ccccc32)cc1,-11.2%

# From PubChem BioAssay (NCI)
